# Experimental data taken from ChEMBL document CHEMBL3988442, “University of Dundee, Small-Polar-MMV Screening Library” (2021).
# For part of these data: Potency and affinity values are given separately.
# Columns and labels:
# [1] = biological target: Protein translocase subunit SecA (Escherichia coli (strain K12)) (UniProt P10408); assay: Assay to Identify E. coli SecA ATPase Inhibitors; assay type: functional; set-up: scale not given: direction of the effect not stated beside the values; conditions: 30 µM
# [2] = biological target: T1, Ubiquitin-activating enzyme e1, putative (Leishmania donovani (strain BPK282A1)) (UniProt E9BSI1); assay: Leishmania donovani Ubiquitin Activating Enzyme (LdE1); assay type: functional; set-up: scale not given: direction of the effect not stated beside the values; conditions: 30 µM
# T1 sequence (whole entry): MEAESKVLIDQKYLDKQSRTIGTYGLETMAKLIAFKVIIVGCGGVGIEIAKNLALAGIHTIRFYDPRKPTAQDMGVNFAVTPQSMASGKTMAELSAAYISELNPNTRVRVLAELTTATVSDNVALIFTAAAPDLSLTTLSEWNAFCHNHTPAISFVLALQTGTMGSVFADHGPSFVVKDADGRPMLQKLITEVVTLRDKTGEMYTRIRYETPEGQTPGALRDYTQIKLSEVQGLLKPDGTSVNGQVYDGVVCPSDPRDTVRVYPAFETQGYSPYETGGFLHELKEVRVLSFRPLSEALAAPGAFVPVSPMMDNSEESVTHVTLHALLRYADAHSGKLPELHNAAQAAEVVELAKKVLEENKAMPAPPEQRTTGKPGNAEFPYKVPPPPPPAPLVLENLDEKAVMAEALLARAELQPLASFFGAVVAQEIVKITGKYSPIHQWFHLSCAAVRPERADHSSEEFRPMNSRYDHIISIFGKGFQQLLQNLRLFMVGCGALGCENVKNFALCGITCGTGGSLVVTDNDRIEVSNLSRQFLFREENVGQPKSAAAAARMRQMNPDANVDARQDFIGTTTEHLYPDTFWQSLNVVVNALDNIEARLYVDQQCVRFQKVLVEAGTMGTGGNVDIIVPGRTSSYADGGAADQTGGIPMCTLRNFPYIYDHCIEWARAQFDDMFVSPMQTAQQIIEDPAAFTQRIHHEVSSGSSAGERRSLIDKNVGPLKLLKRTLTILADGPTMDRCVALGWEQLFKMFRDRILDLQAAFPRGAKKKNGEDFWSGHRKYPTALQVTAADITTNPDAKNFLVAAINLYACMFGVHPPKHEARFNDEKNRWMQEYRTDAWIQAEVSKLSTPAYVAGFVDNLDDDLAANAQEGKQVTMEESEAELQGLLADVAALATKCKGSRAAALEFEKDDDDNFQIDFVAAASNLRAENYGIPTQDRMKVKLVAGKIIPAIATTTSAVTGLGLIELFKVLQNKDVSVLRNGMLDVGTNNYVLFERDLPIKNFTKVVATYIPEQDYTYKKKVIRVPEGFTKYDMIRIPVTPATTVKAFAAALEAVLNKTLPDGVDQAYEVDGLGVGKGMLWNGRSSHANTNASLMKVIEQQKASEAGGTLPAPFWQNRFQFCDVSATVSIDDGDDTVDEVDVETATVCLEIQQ
# [3] = biological target: AMP-activated protein kinase, AMPK (Homo sapiens) (UniProt P54646+O43741+P54619+Q9UGJ0+Q9Y478+Q13131+Q9UGI9); assay: AMP-dependent Kinase enzyme assay. An in vitro enzyme assay that detects ADP turnover that is directly proportional to AMPK activity. This uses naive AMPK that is activated during the assay with MK-8722; assay type: functional; set-up: scale not given: direction of the effect not stated beside the values; conditions: 30 µM
# [4] = biological target: Sialic acid-binding Ig-like lectin 9 (Homo sapiens) (UniProt Q9Y336); assay: Hs-Siglec9 ALPHAscreen SOP 20170721; set-up: scale not given: direction of the effect not stated beside the values; conditions: 10 µM
# [5] = system: Trypanosoma cruzi; assay: Trypanosoma cruzi phosphomannomutase and mannose-1-phosphate guanylyltransferase assay; assay type: functional; set-up: scale not given: direction of the effect not stated beside the values; conditions: 10 µM
# [6] = biological target: T2, Arginase-2, mitochondrial (Homo sapiens) (UniProt P78540); assay: in vitro enzyme assay to detect the production of urea directly proportional to the activity of Arginase II; assay type: functional; set-up: scale not given: in the data most compounds retested in dose-response had high values
# T2 sequence (whole entry): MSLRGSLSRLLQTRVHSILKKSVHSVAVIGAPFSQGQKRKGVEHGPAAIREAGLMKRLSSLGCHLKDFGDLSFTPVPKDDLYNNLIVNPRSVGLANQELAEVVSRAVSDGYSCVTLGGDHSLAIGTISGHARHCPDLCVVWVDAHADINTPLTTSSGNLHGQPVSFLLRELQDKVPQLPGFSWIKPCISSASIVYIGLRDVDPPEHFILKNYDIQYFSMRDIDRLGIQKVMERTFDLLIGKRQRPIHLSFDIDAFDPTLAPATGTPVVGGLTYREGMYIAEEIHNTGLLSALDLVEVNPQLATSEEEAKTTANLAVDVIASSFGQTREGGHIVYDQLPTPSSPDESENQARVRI
# [7] = biological target: T3, Proteasome subunit beta (Trypanosoma cruzi) (UniProt O96673); assay: Trypanosoma cruzi proteasome chymotrypsin-like activity (TcProtChymo) assay.; assay type: functional; set-up: scale not given: in the data most compounds retested in dose-response had high values; conditions: 9.37 µM
# T3 sequence (whole entry): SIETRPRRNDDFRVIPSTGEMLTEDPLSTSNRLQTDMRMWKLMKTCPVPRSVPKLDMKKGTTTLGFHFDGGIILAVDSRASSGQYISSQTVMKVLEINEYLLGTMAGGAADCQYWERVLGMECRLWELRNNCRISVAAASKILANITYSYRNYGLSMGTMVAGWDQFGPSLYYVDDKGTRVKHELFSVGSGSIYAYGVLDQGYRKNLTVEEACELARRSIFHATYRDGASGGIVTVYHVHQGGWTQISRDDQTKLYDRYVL
# [8] = species on record: Homo sapiens; assay: To identify inhibition of the IFN signalling (Jak-Stat) pathway via expression of an eGFP reporter gene under the control of an IFN-stimulated response element (ISRE) containing MxA promoter.; assay type: functional; set-up: scale not given: direction of the effect not stated beside the values; conditions: 30 µM
# [9] = biological target: T4, Tyrosyl-tRNA synthetase, putative (Trypanosoma cruzi (strain CL Brener)) (UniProt Q4DSP6); assay: Trypanosoma cruzi tyrosyl tRNA synthetase (TcYRS) _High Tyrosine SOP; assay type: functional; set-up: scale not given: in the data most compounds retested in dose-response had high values; conditions: 30 µM
# T4 sequence (whole entry): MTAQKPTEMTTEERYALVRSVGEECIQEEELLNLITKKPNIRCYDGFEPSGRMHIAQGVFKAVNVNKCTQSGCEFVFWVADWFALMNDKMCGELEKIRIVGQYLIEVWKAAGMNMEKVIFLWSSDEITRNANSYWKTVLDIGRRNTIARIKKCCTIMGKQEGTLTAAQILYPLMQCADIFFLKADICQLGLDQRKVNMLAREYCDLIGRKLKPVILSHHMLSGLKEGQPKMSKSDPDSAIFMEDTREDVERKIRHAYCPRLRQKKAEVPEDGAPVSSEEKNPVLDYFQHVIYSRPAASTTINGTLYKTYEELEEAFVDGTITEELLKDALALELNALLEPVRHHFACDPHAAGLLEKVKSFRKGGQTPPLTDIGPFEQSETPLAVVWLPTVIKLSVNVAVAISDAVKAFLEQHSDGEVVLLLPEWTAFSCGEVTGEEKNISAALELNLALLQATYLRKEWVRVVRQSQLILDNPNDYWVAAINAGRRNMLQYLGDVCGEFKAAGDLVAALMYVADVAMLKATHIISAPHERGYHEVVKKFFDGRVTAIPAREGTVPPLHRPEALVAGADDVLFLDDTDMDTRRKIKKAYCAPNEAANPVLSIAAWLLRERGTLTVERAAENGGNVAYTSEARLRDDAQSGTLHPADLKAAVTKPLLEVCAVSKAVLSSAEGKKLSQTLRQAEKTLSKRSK
# [10] = biological target: T4, Tyrosyl-tRNA synthetase, putative (Trypanosoma cruzi (strain CL Brener)); assay: Trypanosoma cruzi tyrosyl tRNA synthetase (TcYRS) SOP; assay type: functional; set-up: scale not given: direction of the effect not stated beside the values; conditions: 30 µM
# [11] = biological target: Chromo domain-containing protein 1 (Saccharomyces cerevisiae (strain ATCC 204508 / S288c) (Baker's yeast)) (UniProt P32657); assay: ScCHD-1 Enzyme Inhibition Assay; assay type: functional; set-up: scale not given: in the data most compounds retested in dose-response had high values; conditions: 30 µM
# [12] = biological target: T5, Methionyl-tRNA synthetase, putative (Leishmania donovani (strain BPK282A1)) (UniProt E9BF75); assay: Leishmania donovani Methionine tRNA synthetase (LdMetRS):v7. Dose response assay; assay type: functional; set-up: conc 80 nM, time 150 minutes
# T5 sequence (whole entry): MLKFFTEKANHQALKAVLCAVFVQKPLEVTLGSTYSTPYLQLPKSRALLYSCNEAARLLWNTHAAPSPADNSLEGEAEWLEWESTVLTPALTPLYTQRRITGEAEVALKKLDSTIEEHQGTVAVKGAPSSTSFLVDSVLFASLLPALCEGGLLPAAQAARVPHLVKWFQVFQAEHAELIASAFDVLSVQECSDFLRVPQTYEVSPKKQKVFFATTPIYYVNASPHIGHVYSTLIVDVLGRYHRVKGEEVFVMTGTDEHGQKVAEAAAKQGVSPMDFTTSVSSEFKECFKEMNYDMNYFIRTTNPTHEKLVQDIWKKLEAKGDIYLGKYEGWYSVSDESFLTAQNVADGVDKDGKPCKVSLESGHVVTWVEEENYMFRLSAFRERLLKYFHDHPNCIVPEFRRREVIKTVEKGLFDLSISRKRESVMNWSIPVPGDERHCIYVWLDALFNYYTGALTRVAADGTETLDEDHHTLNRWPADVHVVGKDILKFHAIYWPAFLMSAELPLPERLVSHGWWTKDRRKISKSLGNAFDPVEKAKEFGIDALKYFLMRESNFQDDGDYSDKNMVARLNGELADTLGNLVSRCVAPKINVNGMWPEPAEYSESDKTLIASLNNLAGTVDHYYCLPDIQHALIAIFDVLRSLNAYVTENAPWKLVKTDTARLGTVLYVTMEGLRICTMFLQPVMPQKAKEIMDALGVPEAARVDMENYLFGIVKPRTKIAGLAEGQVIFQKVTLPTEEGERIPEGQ
# Sialic acid-binding Ig-like lectin 9 (Homo sapiens), sequence (Q9Y336 whole entry): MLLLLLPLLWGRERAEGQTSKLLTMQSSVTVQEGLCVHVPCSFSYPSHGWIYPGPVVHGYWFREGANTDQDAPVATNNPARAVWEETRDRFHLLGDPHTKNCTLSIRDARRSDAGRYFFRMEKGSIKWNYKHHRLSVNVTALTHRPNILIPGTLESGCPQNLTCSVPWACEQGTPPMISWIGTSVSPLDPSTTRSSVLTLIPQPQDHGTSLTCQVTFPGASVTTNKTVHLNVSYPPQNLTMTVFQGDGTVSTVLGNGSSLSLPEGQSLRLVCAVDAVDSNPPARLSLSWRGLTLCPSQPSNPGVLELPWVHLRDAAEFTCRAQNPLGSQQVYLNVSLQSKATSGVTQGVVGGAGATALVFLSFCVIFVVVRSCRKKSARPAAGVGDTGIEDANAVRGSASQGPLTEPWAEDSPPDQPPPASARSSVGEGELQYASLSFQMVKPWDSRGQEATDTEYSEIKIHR
# Chromo domain-containing protein 1 (Saccharomyces cerevisiae (strain ATCC 204508 / S288c) (Baker's yeast)), sequence (P32657 whole entry, the tested form may be a part): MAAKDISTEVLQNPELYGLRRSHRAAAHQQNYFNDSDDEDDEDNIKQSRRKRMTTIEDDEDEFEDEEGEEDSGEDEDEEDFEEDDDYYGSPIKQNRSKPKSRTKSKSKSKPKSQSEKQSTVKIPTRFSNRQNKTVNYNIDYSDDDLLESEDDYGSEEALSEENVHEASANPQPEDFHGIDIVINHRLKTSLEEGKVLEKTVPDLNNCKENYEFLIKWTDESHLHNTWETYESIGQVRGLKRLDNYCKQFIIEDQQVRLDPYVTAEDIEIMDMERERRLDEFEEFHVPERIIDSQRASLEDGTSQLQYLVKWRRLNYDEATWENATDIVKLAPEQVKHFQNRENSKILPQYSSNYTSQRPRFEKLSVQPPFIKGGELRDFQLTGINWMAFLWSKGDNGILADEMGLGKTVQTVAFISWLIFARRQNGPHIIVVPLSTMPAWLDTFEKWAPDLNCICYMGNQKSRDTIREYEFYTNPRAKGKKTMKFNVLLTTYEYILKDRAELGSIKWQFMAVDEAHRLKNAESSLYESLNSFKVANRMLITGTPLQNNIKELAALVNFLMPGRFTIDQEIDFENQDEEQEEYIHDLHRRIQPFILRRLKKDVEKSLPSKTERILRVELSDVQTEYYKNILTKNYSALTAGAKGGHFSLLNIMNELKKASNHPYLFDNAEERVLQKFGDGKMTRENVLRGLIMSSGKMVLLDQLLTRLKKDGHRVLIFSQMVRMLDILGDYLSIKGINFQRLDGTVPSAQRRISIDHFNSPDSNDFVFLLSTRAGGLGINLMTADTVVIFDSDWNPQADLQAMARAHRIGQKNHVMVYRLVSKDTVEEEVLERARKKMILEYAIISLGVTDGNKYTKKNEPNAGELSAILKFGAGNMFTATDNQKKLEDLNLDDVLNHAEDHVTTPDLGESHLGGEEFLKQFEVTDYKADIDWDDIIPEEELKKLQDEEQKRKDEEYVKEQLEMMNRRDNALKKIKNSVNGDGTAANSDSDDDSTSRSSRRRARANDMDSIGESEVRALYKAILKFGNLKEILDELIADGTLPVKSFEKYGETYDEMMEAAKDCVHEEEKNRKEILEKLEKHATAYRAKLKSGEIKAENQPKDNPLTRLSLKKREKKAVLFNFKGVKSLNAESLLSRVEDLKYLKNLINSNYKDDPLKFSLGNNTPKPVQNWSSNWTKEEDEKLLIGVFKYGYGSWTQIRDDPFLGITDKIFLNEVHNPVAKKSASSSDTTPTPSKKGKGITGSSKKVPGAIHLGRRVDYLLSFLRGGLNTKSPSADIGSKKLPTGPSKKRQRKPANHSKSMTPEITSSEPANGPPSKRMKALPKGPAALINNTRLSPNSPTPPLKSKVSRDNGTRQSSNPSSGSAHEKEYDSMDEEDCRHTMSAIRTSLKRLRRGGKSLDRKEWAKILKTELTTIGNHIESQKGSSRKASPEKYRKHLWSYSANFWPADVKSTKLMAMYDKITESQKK
# Protein translocase subunit SecA (Escherichia coli (strain K12)), sequence (P10408 whole entry): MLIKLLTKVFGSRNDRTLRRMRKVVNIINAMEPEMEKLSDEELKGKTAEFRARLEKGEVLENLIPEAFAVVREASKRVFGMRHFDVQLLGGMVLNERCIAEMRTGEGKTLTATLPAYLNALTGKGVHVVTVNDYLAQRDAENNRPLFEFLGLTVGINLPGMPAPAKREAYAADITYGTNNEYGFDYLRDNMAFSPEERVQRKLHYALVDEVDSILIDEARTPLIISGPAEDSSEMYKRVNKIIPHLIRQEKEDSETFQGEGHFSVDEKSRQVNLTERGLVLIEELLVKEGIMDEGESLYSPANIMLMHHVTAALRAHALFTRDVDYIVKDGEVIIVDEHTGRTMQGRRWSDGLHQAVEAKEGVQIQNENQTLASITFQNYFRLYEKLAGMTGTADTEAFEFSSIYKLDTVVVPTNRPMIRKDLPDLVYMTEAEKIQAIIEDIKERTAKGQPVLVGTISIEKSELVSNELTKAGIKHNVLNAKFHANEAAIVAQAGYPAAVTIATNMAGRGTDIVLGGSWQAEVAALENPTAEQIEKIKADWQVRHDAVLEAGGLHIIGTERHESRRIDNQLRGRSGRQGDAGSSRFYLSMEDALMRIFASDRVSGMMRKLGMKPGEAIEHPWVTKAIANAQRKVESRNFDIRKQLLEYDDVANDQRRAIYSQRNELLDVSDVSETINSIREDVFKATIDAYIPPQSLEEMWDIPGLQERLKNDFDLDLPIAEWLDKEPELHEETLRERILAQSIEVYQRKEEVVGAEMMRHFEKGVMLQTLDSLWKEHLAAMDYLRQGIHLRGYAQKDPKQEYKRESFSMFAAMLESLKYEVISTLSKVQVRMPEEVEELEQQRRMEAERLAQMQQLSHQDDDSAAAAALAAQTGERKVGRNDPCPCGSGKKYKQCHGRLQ
compound,measurement,setting,value
Cc1cc(CNC(=O)N2CCN(c3ccccc3)CC2)no1,Percent Effect,[1],-3.75%
same,Percent Effect,[2],5.41%
same,Percent Effect,[3],2.37%
same,Percent Effect,[4],0.348%
same,Percent Effect,[5],0%
same,Percent Effect,[6]; 30 µM,3.78%
same,Percent Effect,[6]; 33.3 µM,4.17%
same,Percent Effect,[7],10.6%
same,Percent Effect,[8],-2.92%
same,Percent Effect,[9],9.9%
same,Percent Effect,[10],3.66%
same,Percent Effect,[11],-1.36%
O=C(Cn1nc2c(cc1=O)CCCC2)N[C@@H](C(=O)O)c1ccccc1,Percent Effect,[1],-1.59%
same,Percent Effect,[2],9.33%
same,Percent Effect,[3],0.931%
same,Percent Effect,[4],7.75%
same,Percent Effect,[5],3.34%
same,Percent Effect,[6]; 30 µM,8.11%
same,Percent Effect,[6]; 33.3 µM,0.176%
same,Percent Effect,[7],12.2%
same,Percent Effect,[8],14.1%
same,Percent Effect,[9],10.6%
same,Percent Effect,[10],20.5%
same,Percent Effect,[11],-5.57%
CN(CC1CC1)c1ccc2ccc(C(=O)NCCN3CCOCC3)cn12,PXC50,"[12]; BOTTOM -1.512370452, HILLSLOPE 1.01203919, MAX_EFFECT 54.40140845, TOP 92.97919978",4.18
same,PXC50,"[12]; BOTTOM -1.802135636, HILLSLOPE 1.091019119, MAX_EFFECT 56.05700713, TOP 88.72898538",4.23
same,Percent Effect,[1],0.0454%
same,Percent Effect,[2],6.49%
same,Percent Effect,[4],-2.21%
same,Percent Effect,[5],2.06%
same,Percent Effect,[6]; 33.3 µM,2.28%
same,Percent Effect,[7],0.944%
same,Percent Effect,[8],29.3%
same,Percent Effect,[9],34.8%
same,Percent Effect,[10],15%
same,Percent Effect,[11],-2.15%
Cc1ccccc1-c1cncc(C2CCN(C(=O)CN(C)C)CC2)n1,Percent Effect,[1],-4.06%
same,Percent Effect,[2],6.76%
same,Percent Effect,[3],14.4%
same,Percent Effect,[4],-6.59%
same,Percent Effect,[5],-4.74%
same,Percent Effect,[6]; 30 µM,-1.62%
same,Percent Effect,[6]; 33.3 µM,-8.59%
same,Percent Effect,[7],9.83%
same,Percent Effect,[8],19.1%
same,Percent Effect,[9],0%
same,Percent Effect,[10],1.3%
same,Percent Effect,[11],-14.4%
CSCC(=O)N1CCCC1c1noc(C2CC2)n1 (stereo not given),Percent Effect,[1],-5.16%
same,Percent Effect,[2],10.7%
same,Percent Effect,[3],-6.47%
same,Percent Effect,[4],12.3%
same,Percent Effect,[5],4.97%
same,Percent Effect,[6]; 30 µM,4.87%
same,Percent Effect,[6]; 33.3 µM,29.2%
same,Percent Effect,[7],-1.92%
same,Percent Effect,[8],4.6%
same,Percent Effect,[9],0.546%
same,Percent Effect,[10],11.1%
same,Percent Effect,[11],-16.6%
